Laboratory results from PubChem BioAssay.
The source made the active and inactive calls.

Legend:
[1] = optical density shifts of acrAB sulA E. coli – strain DRC41, OD650, 48 h, E. coli filamentation inducer project, primary screen (AID 1152); conditions: higher = more signal, called active from +8 up or from −8 down;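 further: E. coli MC1000 strain DRC41 lacking acrAB efflux pump and sulA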
[2] = probe aLefty1 binding on compound microarray – biochemical, small-molecule microarray, 635/667 nm fluorescence, primary screen (AID 1153); conditions: higher = more signal;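 further: score merges spot fluorescence with signal-to-noise ratio from the scanned slide images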
[3] = plasmodial surface anion channel blockers, osmotic lysis – cell-based, P. falciparum Indochina, OD700, 1 h, primary screen (AID 1154); conditions: P. falciparum Indochina infected RBC osmotic lysis, higher = more signal, called active from +8 up or from −8 down
[4] = plasmodial surface anion channel blockers, osmotic lysis – cell-based, P. falciparum Indochina, OD700, 2 h, primary screen (AID 1155);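 further: lysis reports solute entry through the parasite surface anion channel PSAC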; conditions: P. falciparum Indochina infected erythrocytes, higher = more signal, called active from +8 up or from −8 down
[5] = changes in parasitized red cell lysis, either direction – P. falciparum Indochina, OD700, 3 h, PSAC antagonist project, primary screen (AID 1156); conditions: P. falciparum-infected erythrocytes, osmotic lysis, higher = more signal, called active from +8 up or from −8 down
[6] = plasmodial surface anion channel blockers, osmotic lysis – cell-based, P. falciparum Indochina, OD700, 18 h, primary screen (AID 1157); conditions: P. falciparum Indochina infected erythrocytes, osmotic lysis OD700, 18 h; higher = more signal, called active from +8 up or from −8 down
[7] = S6 kinase pathway phospho-S6 level changes – cell-based, A549, cytoblot, luminescence, serum-stimulated, primary screen (AID 1158); conditions: 5 h, higher = more signal;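 further: serum-stimulated A549 lung adenocarcinoma cells; signal is phosphorylated S6 detected by cytoblot immunostaining with HRP secondary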
[8] = molecular target: NADPH oxidase 2 (Homo sapiens) (UniProt P04839); assay: compounds shifting NOX2 Amplex Red fluorescence – cell-based, HEK293-NOX2, PMA-stimulated, NOX inhibitor project, primary screen (AID 1159); conditions: 45 min, higher = more signal, called active from +8 up or from −8 down; further: test concentration not given here
[9] = molecular target: NADPH oxidase 4 (Homo sapiens) (UniProt Q9NPH5); assay: compounds shifting NOX4 Amplex Red fluorescence – cell-based, HEK293-NOX4, tetracycline-induced, NOX inhibitor project, primary screen (AID 1160); conditions: HEK293-NOX4, Amplex Red H2O2 fluorescence, 45 min; higher = more signal, called active from +8 up or from −8 down
[10] = molecular target: NADPH oxidase 5 (Homo sapiens) (UniProt Q96PH1); assay: compounds shifting NOX5 Amplex Red fluorescence – cell-based, HEK293-NOX5, NOX inhibitor project, primary screen (AID 1161); conditions: HEK293-NOX5, ionomycin, 45 min, higher = more signal
Sequence of NADPH oxidase 5 (Homo sapiens) (Q96PH1 whole entry, looked up): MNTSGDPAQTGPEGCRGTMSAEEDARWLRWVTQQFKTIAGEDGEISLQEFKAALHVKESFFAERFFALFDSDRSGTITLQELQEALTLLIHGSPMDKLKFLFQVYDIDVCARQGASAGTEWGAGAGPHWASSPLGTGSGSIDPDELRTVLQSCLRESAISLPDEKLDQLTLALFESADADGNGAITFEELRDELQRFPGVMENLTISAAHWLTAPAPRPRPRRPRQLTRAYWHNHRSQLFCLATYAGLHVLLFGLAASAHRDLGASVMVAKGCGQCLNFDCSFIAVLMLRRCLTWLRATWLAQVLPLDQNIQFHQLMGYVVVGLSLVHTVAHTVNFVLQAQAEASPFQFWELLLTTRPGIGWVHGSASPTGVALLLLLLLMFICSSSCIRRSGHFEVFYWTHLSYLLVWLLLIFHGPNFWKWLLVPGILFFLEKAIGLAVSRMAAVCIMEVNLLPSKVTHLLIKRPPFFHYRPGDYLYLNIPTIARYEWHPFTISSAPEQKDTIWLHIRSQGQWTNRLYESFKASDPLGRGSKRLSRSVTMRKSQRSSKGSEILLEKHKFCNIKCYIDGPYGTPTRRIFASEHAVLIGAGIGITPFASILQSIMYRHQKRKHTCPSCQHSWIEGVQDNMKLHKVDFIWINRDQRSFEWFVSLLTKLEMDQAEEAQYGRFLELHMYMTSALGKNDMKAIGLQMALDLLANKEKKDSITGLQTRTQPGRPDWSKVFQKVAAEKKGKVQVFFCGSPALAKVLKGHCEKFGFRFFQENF

Sequence of NADPH oxidase 2 (Homo sapiens) (P04839 whole entry, looked up): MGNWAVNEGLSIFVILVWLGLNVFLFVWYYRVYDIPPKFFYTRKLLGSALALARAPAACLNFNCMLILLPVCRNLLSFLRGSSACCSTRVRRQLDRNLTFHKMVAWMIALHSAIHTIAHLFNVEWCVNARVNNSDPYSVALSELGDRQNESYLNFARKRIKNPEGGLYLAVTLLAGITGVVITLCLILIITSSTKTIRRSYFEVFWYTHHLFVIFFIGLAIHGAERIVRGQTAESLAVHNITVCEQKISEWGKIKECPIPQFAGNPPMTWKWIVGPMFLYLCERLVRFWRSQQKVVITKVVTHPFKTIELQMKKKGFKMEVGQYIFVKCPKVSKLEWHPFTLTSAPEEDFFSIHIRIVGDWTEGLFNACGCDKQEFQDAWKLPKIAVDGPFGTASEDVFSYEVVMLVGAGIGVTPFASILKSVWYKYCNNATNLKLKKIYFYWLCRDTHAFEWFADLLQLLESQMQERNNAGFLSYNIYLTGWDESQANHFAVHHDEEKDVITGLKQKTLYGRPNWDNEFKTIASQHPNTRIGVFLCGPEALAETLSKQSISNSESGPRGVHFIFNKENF
Sequence of NADPH oxidase 4 (Homo sapiens) (Q9NPH5 whole entry, looked up): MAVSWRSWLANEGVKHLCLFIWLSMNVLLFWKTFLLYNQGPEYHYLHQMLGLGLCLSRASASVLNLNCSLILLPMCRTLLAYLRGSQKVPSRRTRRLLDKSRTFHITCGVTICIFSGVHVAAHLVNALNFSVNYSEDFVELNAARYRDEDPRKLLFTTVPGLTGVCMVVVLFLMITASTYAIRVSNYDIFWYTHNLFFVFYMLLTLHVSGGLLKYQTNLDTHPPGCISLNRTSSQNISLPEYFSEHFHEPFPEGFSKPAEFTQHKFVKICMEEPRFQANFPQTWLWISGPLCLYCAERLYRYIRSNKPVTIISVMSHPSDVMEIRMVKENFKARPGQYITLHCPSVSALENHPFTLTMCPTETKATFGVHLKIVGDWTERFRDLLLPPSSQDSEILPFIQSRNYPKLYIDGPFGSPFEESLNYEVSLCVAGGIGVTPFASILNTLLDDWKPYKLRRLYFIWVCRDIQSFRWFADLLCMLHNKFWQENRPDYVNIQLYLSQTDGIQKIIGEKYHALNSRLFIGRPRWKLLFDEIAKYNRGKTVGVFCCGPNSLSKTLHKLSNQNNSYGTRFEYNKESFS

Row | Compound | z-score [1] | composite z-score [2] | z-score [3] | z-score [4] | z-score [5] | z-score [6] | z-score [7] | z-score [8] | z-score [9] | z-score [10]
1 | COc1cc(Cc2cc3c(c(CCc4ccccc4)n2)[Si](C(C)C)(C(C)C)O[C@H]3c2ccccc2)cc(OC)c1OC | -1.77 (inactive) | 0.101 | -0.436 (inactive) | 0.356 (inactive) | -3.89 (inactive) | 0.0416 (inactive) | -0.557 | 1.25 (inactive) | -2.98 (inactive) | -3.87
2 | COC(=O)[C@H]1N=C(c2ccc(OCCCO)cc2)O[C@H]1c1ccccc1N=[N+]=[N-] | -0.33 (inactive) | 0.527 | 29.3 (active) | 24.7 (active) | 2.2 (inactive) | 4.48 (inactive) | 0.352 | -1.69 (inactive) | -0.0764 (inactive) | -2.1
3 | C=C(COC)/C(=C/C[C@@H](OC(C)=O)c1cccc(OCCO)c1)c1cnc2ccccc2c1 | 0.441 (inactive) | 0.106 | 22.7 (active) | 4.9 (inactive) | 0.377 (inactive) | 1.58 (inactive) | 0.249 | -1.21 (inactive) | -0.77 (inactive) | -2.27
4 | O=C(CS)NCCCCCCNC(=O)[C@H]1C[C@H]2C(=O)NCC(=O)N2[C@H]1c1cccc(OCCO)c1 | 0.838 (inactive) | 0.0797 | 2.16 (inactive) | -0.151 (inactive) | -1.92 (inactive) | -1.36 (inactive) | 0.21 | 2.14 (inactive) | 1.22 (inactive) | 0.769
5 | C=CC[C@@]1(C(=O)NCCCOC)N=C(c2ccc(OCCCO)cc2)O[C@@H]1c1ccccc1CN=[N+]=[N-] | 1.14 (inactive) | 0.607 | 22.3 (active) | 2.5 (inactive) | 0.493 (inactive) | -1.34 (inactive) | 0.812 | -0.477 (inactive) | 0.648 (inactive) | -0.274
6 | COCCCNC(=O)[C@]1(Cc2ccccc2CN=[N+]=[N-])N=C(c2ccc(OCCCO)cc2)O[C@@H]1c1ccccc1N=[N+]=[N-] | 0.913 (inactive) | 0.87 | 33.7 (active) | 31.2 (active) | 1.91 (inactive) | 8.54 (active) | 0.0038 | -0.713 (inactive) | 1.06 (inactive) | 1.42
7 | COC(=O)Cn1c(C(=O)N(C)C)cc2c1C[C@H]1CN(C(=O)c3ccccc3)[C@@](Cc3ccccc3)(C(=O)OC)[C@@H]21 | -2.08 (inactive) | 0.155 | -0.424 (inactive) | -0.734 (inactive) | -0.486 (inactive) | -1.31 (inactive) | 0.17 | 0.363 (inactive) | 1.59 (inactive) | -0.11
8 | O=C/C=C/c1ccc(-c2ccccc2)cc1 | 1.06 (inactive) | -0.0186 | 2.39 (inactive) | -0.681 (inactive) | -0.103 (inactive) | -2.17 (inactive) | 1.04 | 0.388 (inactive) | -1.85 (inactive) | 0.605
9 | COC(=O)[C@H](Cc1ccccc1)N1CC(C)(OC)O[C@@H](Cc2ccccc2)[C@H]1/C=C/C1CC1 (stereo not given in full) | 0.286 (inactive) | -0.147 | 1.92 (inactive) | 0.0937 (inactive) | -0.774 (inactive) | 0.281 (inactive) | -0.105 | -4.36 (inactive) | -0.147 (inactive) | -0.141
10 | COC(=O)[C@@]1(Cc2ccc(OC)cc2)[C@H]2c3cc(C(=O)N(C)C)n(Cc4c(CO)[nH]cc(C)c4=O)c3C[C@H]2CN1C(=O)c1ccccc1 | -2.08 (inactive) | 0.318 | 2.77 (inactive) | 0.814 (inactive) | 0.072 (inactive) | 0.643 (inactive) | -0.507 | -0.0394 (inactive) | -0.719 (inactive) | -0.777
11 | COc1ccc([Si](C)(C)[C@@H]2[C@@H](CC(=O)N(CCO)Cc3ccccc3)O[C@]3(C(=O)N(Cc4cccc(I)c4)c4ccccc43)[C@H]2C)cc1 | -0.307 (inactive) | 0.0464 | 4.63 (inactive) | 1.5 (inactive) | -0.0382 (inactive) | 1.14 (inactive) | 0.32 | -0.953 (inactive) | 1.19 (inactive) | 1.43
